Screens: PubChem, National Center for Advancing Translational Sciences (NCATS)
Rows were chosen to be rich in hits. Some 21% of all compounds tested hit in one or more screens of this group.
Pf growth 48h – P. falciparum growth inhibition at 48 hours (one generation) | P. falciparum luciferase growth in erythrocytes, 48 h | Potency, µM (series often up to 28.7 µM), inactives show at the top dose activity change, negative = inhibition, actives largely listed as inhibitors | 310,000 tested, 5.9% active; note: potency is the fitted concentration of half-maximal effect; % is set by controls: 0 for no effect and ±100 for the full control effect
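Luminescence readout; reporter = integrated firefly luciferase in P. falciparum. RBC culture at 2% hematocrit, 0.1% parasitemia final, 37 C/5% CO2; decreased signal taken as growth inhibition.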
Giardia FBPA inh – inhibitors of Giardia lamblia fructose-1,6-bisphosphate aldolase; purified Giardia FBPA; Potency, µM (top dose mostly 59.6 µM), inactives show at the top dose activity, negative = inhibition, actives largely listed as inhibitors; 290,000 tested, 0.71% active; note: potency is the fitted concentration of half-maximal effect; % is set by controls: 0 for no effect and ±100 for the full control effect; nearly all actives have a fitted effect of over 55% in size
Target sequence (A8B2U2 whole entry, looked up): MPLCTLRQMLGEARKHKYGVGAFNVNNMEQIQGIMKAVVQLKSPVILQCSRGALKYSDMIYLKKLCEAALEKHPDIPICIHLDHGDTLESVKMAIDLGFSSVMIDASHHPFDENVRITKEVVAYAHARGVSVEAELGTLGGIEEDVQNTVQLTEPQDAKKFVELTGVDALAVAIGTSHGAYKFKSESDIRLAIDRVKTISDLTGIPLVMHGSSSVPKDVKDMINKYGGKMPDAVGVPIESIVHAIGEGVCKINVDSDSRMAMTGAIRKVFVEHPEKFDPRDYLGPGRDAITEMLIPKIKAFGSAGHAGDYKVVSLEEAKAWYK
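Giardia FBPA (40 nM reagent) was preincubated 10 min at RT with compound (up to 57.5 uM final), then substrate plus GAPDH/TPI/NAD/arsenate coupling system with diaphorase/resazurin was added; resorufin fluorescence (525/598 nm) was read after 20 min.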
Pf growth 96h – inhibits malaria parasite growth, 96 h; 320,000 tested, 6.9% active; Potency, µM (doses to about 28.7 µM), inactives show top-dose activity change, negative = inhibition, usual class: inhibitors; P. falciparum luciferase reporter growth, 96 h; note: potency is the fitted concentration of half-maximal effect; % is set by controls: 0 for no effect and ±100 for the full control effect
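P. falciparum expressing integrated firefly luciferase, in erythrocytes at 2% hematocrit, 0.05% parasitemia, incubated with compounds 96 h at 37 C, 5% CO2. Growth inhibition read as loss of luminescence; two-generation exposure targets delayed-death apicoplast inhibitors.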
NS1 function inh – influenza NS1 inhibition | Potency, µM (series often up to 46.1 µM), inactives show top-dose activity, positive = more growth | 270,000 tested, 0.4% active | AID 2326; calls by dose curve; note: potency is the fitted concentration of half-maximal effect; actives are rising curves; nearly all actives have a fitted effect of over 50% in size
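A cell-based growth assay was used: compounds that relieve NS1-induced slow growth of budding yeast raise OD600. Assay medium was yeast nitrogen base with ammonium sulphate and -URA supplement, pH 6.0, with 2% galactose.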
Cycloheximide cs – affects cycloheximide protein synthesis inhibition readout, counter-screen | 300,000 tested, 12% active | max response, % | cell reporter, cycloheximide protein synthesis inhibition counterscreen; in the data active = max response mostly above about 13%, no sharp cut-off; inactive = mostly below about 14%; note: read at 38.3 µM for the half of the compounds with a filed dose; 0% is about no effect
Shiga toxin inh – inhibitors of Shiga toxin in Vero cells; Vero cells, Shiga toxin protein synthesis inhibition reporter; inhibition, % at 38.7 µM; 290,000 tested, 9.2% active; in the data active = inhibition mostly above about 28%, no sharp cut-off; inactive = mostly below about 43%; note: 0% is about no effect
Active calls of the source: *; [ ] = dose if it differs, or a comment. Unless noted, calls come from the whole dose curve; as a rule, active = well fitted curve in the direction sought with a large enough effect; inconclusive = small, poorly fitted or top-dose-only effect, or another doubt; inactive = no such curve, though single readings can be large; an effect the other way counts as inactive or inconclusive.

Results for CN(CCCCCCCCCCN(C)C(=O)Oc1cccc([N+](C)(C)C)c1)C(=O)Oc1cccc([N+](C)(C)C)c1 ?
Pf growth 48h: 0.12µM*; Pf growth 96h: 0.074µM*

Results for Cc1cc(SCC(=O)NN)c2cc(Br)ccc2n1 ?
Pf growth 48h: 15µM*; Giardia FBPA inh: -13%; Pf growth 96h: inconclusive; NS1 function inh: -11%; Cycloheximide cs: -2; Shiga toxin inh: 2

Results for COc1ccc(CNC(=O)Cn2ncn3c(cc4ccccc43)c2=O)cc1 ?
Pf growth 48h: 3%; Giardia FBPA inh: 5%; Pf growth 96h: 14%; NS1 function inh: 3%; Cycloheximide cs: -2; Shiga toxin inh: -11

What do the screens show for `CCOC(=O)c1c(C)[nH]c(C(=O)OCC(=O)Nc2cc(C)ccc2OC)c1C`?
Pf growth 48h: -2%; Giardia FBPA inh: 0%; Pf growth 96h: 5.9µM*; NS1 function inh: -1%; Cycloheximide cs: -4; Shiga toxin inh: -15

How did COc1ccc(C(=O)NCCn2cc(SCC(=O)N3CCOCC3)c3ccccc32)cc1 do in these assays?
Pf growth 48h: 19%; Giardia FBPA inh: 0%; Pf growth 96h: 32%; NS1 function inh: 5%; Cycloheximide cs: 1; Shiga toxin inh: -4

What do the screens show for `O=C(CN1C(=O)C2CC=CCC2C1=O)NCC(=O)Nc1ccc(F)c(F)c1` (configuration not stated)?
Pf growth 48h: 38%; Pf growth 96h: 20%

How did COc1ccc2c(c1)[nH]c1c(=O)n(/N=C/c3ccc(OC)c(CN4CCCC4)c3)cnc12 do in these assays?
Pf growth 48h: 4.1µM*; Giardia FBPA inh: -17%; Pf growth 96h: inconclusive; NS1 function inh: 3%; Cycloheximide cs: -2; Shiga toxin inh: 15

What do the screens show for `Cc1cccc(-c2cc3nc(-c4ccccc4)cc(N4CCC5(CC4)OCCO5)n3n2)c1`?
Pf growth 48h: inconclusive; Giardia FBPA inh: 2%; Pf growth 96h: -26%; NS1 function inh: 6%; Cycloheximide cs: -1; Shiga toxin inh: 10

How did O=C(N/N=C/C=C/c1ccc([N+](=O)[O-])cc1)c1cccs1 do in these assays?
Pf growth 48h: -15%; Pf growth 96h: 75%; NS1 function inh: -11%; Cycloheximide cs: 15; Shiga toxin inh: 57

How did CCCCNC1c2ccccc2C(=O)N1Cc1ccccc1 (configuration not stated) do in these assays?
Pf growth 48h: 8%; Giardia FBPA inh: -26%; Pf growth 96h: inconclusive; NS1 function inh: 3%; Cycloheximide cs: -2; Shiga toxin inh: -7

Results for N/C(=N/OC(=O)c1ccccc1F)c1nonc1N ?
Pf growth 48h: 49%; Giardia FBPA inh: 2%; Pf growth 96h: -20%; NS1 function inh: -8%; Cycloheximide cs: 35*; Shiga toxin inh: 64*

How did CCN1/C(=C/c2cc[n+](C)cc2)C=Cc2cc(C)ccc21 do in these assays?
Pf growth 48h: 0.74µM*; Giardia FBPA inh: inconclusive; Pf growth 96h: -26%; NS1 function inh: 15%; Cycloheximide cs: -1; Shiga toxin inh: 8

Results for COc1ccc(C(=O)Nc2ccc(/C(C)=N/NC(=O)c3ccncc3)cc2)cc1 ?
Pf growth 48h: 92%; Pf growth 96h: -29%; NS1 function inh: -5%; Cycloheximide cs: 26*; Shiga toxin inh: 40

How did O=C(NC1CCN(S(=O)(=O)c2ccc(Cl)cc2)CC1)C1CCCCC1 do in these assays?
Pf growth 48h: -10%; Giardia FBPA inh: 14%; Pf growth 96h: -8%; NS1 function inh: 10%; Cycloheximide cs: 2; Shiga toxin inh: -7

How did COc1cc(OC)cc(-c2nc3cc(C)ccc3o2)c1 do in these assays?
Pf growth 48h: 173%; Giardia FBPA inh: -8%; Pf growth 96h: 12%; NS1 function inh: -33%; Cycloheximide cs: 58*; Shiga toxin inh: 104*

What do the screens show for `CN1CCN(c2ncc3ncc(=O)n(C[C@H]4CCCO4)c3n2)CC1`?
Giardia FBPA inh: 4%

What do the screens show for `Cc1ccc(C(C)C)c(OCC(=O)OCC(=O)NC2CCS(=O)(=O)C2)c1` (configuration not stated)?
Pf growth 48h: -6%; Pf growth 96h: 5%
